Of roughly 8,800 targets only a part is listed; those with a hit were picked by preference. About 0.5% of all pairs of compound and target were hits. A number with no mark means an inactive call.
Assays:
Experiment in all cases: log2 fold change, soluble protein after heating vs DMSO (PISA); higher = thermal stabilisation; K562 lysate, 10 uM; active = over 0.2 and 3.5 SD of the protein, either way, in both replicates (recomputed)
[1] = compound: C#Cc1cccc(Nc2ncnc3cc(OCCOC)c(OCCOC)cc23)c1 [erlotinib]
In short: (§1)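 A 30 min treatment with 10 μM compound was applied to crude K562 extract at 1 mg/mL protein in PBS pH 7.4 with 1 mM MgCl2. Heating for 3 min spanned 48°C-58°C, after which aliquots were pooled, adjusted to 0.5% NP-40 at 4°C and spun at 21,000xg for 90 min. TMTpro 16plex LC-MS/MS of the supernatant, with channel sums equalised, gave values recorded as log-two fold change in thermal stability against solvent controls, from duplicates.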

[2] = compound: C/C(=N\NC(=O)C1=CC(=CC=C1)S(=O)(=O)N2CCOCC2)/C3=C(C=CC(=C3)Cl)O
In short: as §1

[3] = compound: C1=CC(=CC=C1C2=NC3=C(N2)C=C(C=C3)C(=O)N)OC4=CC=C(C=C4)Cl
In short: as §1

[4] = compound: C1=CC2=C(C=CC(=C2)/C=C\3/C(=O)NC(=NCC4=CC=CS4)S3)N=C1
In short: as §1

[5] = compound: C1=CC2=NC=CN=C2C=C1/C=C/3\C(=O)NC(=O)S3
In short: as §1

[6] = compound: C1=CC=C(C=C1)C2=NC(=C(N2)C3=CC=NC=C3)C4=CC(=C(C=C4)Cl)O
In short: as §1

[7] = compound: C1=CC=C2C(=C1)C3=NNC4=CC=CC(=C43)C2=O
In short: as §1

[8] = compound: C1CCN(C1)C(=O)NC2=CC=CC(=C2)NC3=NC=C(C(=N3)NCCC4=CN=CN4)Br
In short: as §1

[9] = compound: C1CN(CCC1(CC2=CC=C(C=C2)Cl)N)C3=NC=NC4=C3C=CN4
In short: as §1

[10] = compound: C1COCCN1CCN2C3=CC=CC=C3N=C2NC(=O)C4=CC(=CC=C4)[N+](=O)[O-] [IRAK-1-4 Inhibitor I]
In short: as §1

UniProt O15014, sequence (O15014 whole entry, looked up): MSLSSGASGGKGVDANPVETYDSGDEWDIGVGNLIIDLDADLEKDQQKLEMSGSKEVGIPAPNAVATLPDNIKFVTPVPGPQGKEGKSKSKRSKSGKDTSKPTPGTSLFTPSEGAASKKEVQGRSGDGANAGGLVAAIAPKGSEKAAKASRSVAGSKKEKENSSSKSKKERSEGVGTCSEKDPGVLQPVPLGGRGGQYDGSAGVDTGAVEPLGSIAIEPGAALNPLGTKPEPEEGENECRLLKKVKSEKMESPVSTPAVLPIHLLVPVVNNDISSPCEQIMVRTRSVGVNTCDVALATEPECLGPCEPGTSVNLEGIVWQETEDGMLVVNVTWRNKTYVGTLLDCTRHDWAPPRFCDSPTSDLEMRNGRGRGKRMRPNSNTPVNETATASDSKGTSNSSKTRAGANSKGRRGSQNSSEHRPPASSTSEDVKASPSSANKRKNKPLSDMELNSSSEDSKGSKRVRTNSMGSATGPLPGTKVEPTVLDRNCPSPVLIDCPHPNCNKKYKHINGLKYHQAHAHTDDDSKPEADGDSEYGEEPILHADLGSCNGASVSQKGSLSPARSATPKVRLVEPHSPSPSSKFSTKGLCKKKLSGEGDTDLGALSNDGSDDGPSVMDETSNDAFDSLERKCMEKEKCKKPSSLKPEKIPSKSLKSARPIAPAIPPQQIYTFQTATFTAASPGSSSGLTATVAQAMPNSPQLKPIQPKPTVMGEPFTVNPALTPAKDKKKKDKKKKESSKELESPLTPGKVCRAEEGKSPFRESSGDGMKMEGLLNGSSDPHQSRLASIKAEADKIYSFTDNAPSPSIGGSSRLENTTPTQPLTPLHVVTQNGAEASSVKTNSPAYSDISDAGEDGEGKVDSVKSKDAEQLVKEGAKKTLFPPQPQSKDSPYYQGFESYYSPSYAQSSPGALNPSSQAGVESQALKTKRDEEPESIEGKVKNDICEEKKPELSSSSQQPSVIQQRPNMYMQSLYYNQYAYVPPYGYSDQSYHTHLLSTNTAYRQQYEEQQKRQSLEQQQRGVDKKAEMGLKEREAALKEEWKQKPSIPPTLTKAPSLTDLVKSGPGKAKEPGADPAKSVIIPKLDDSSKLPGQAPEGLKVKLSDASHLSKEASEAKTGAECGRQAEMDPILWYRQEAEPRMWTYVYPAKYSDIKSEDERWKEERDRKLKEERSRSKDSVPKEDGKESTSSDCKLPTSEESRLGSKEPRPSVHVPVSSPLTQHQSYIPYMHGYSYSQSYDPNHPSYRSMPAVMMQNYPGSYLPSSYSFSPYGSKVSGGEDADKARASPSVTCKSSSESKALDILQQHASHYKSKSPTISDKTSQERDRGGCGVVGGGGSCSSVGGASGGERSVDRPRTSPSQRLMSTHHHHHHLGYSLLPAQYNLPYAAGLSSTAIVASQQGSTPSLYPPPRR
UniProt Q9BTA9, sequence (Q9BTA9 whole entry, looked up): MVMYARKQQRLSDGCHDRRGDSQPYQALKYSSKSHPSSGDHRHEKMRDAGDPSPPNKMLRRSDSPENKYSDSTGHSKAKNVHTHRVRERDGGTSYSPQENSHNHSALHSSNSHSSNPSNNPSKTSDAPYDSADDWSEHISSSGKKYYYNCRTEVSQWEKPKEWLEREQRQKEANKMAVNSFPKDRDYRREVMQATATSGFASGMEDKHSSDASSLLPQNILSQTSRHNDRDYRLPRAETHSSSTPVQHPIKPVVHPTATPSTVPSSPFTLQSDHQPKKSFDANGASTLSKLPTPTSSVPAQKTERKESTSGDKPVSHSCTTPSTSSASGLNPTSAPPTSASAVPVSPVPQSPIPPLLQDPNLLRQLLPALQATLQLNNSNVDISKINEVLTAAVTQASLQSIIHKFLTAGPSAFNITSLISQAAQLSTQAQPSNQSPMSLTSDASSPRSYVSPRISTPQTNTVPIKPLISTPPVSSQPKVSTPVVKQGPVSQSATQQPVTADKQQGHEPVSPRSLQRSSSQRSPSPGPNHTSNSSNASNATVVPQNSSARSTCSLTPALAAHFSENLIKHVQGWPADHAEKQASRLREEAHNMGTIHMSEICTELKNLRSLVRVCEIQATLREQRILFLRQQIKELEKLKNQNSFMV
UniProt P49754, sequence (P49754 whole entry, looked up): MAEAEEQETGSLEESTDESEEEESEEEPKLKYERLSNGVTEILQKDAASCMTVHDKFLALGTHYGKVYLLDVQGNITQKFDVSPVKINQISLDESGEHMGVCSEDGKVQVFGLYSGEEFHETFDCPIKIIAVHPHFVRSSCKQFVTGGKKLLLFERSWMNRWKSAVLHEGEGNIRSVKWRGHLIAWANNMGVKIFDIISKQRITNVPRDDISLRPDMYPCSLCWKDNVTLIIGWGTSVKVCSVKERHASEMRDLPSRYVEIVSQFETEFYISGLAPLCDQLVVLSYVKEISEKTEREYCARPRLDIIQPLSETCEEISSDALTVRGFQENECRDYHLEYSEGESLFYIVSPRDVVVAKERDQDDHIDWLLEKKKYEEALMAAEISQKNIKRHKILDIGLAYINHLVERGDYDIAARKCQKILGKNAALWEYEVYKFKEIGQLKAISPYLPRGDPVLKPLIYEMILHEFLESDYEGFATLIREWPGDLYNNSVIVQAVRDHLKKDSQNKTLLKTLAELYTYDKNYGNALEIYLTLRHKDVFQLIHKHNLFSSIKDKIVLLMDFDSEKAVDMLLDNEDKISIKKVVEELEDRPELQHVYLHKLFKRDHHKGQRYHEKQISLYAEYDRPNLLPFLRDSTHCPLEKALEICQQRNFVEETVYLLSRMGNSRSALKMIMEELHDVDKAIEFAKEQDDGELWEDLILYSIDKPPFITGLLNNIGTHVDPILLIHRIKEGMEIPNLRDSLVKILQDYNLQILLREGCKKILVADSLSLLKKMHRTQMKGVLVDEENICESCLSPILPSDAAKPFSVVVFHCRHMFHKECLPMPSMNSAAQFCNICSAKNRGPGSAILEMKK
UniProt Q9BZI7, sequence (Q9BZI7 whole entry, looked up): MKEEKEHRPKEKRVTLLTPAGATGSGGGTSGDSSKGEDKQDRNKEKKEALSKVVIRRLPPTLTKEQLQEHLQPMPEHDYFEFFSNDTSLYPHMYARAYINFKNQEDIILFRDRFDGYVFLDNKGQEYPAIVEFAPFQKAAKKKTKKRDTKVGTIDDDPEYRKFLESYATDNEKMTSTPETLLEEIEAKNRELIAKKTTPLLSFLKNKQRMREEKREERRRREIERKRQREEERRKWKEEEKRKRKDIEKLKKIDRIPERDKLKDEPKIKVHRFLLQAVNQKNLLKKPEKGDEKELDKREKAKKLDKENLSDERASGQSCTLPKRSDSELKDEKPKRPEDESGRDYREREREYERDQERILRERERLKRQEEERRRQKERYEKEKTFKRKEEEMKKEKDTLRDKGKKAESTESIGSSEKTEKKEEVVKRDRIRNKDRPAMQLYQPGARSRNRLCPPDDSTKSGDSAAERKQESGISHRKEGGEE
UniProt Q9BRT2, sequence (Q9BRT2 whole entry, looked up): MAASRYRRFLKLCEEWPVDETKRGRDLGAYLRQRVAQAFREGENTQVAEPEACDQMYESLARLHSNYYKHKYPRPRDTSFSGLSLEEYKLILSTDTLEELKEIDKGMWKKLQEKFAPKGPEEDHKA
UniProt Q70J99, sequence (Q70J99 whole entry, looked up): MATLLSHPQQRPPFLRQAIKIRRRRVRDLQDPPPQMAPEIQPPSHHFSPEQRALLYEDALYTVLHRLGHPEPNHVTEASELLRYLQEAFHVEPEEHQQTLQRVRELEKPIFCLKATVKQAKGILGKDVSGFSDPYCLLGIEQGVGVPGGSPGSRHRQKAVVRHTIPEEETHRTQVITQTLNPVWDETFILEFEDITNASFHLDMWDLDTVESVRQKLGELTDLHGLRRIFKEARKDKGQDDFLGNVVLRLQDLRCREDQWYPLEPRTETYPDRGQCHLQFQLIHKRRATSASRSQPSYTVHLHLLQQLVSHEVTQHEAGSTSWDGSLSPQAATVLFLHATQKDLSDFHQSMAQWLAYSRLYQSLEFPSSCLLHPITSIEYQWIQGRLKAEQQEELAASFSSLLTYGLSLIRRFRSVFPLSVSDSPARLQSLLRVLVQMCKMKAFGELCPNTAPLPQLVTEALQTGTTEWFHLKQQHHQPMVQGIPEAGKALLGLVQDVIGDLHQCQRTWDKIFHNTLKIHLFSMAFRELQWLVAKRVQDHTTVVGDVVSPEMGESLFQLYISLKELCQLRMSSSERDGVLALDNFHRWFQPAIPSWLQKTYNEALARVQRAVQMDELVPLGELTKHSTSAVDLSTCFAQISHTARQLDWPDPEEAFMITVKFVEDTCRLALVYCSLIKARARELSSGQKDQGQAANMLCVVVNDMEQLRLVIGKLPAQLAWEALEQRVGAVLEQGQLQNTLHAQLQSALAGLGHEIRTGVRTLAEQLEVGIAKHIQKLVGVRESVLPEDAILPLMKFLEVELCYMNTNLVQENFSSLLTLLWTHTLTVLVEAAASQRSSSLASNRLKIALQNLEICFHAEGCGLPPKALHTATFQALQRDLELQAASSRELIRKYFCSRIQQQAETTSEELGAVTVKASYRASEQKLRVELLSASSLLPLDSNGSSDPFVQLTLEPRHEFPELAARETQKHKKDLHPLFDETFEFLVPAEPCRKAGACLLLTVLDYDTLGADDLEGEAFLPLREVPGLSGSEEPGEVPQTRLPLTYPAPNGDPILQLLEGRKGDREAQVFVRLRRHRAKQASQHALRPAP
UniProt P22695, sequence (P22695 whole entry, looked up): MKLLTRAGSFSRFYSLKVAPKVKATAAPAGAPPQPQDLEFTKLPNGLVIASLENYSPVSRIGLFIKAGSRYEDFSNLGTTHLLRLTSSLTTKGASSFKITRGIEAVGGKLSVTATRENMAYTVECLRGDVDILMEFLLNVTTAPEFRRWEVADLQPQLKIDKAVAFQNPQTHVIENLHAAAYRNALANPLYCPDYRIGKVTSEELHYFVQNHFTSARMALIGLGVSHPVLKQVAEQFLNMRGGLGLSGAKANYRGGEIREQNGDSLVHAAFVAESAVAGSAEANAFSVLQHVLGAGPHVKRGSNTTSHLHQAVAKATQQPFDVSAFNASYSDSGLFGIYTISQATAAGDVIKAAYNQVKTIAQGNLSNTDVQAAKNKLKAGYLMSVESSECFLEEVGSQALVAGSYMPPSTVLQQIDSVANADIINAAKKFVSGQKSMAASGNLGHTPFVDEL

Which results are given for UNC13D (UniProt Q70J99)?
log2 fold change [1]: 0.019; log2 fold change [2]: 0.023; log2 fold change [3]: -0.049; log2 fold change [4]: 0.02; log2 fold change [5]: 0.025; log2 fold change [6]: -0.007; log2 fold change [7]: -0.009; log2 fold change [8]: 0.005; log2 fold change [9]: 0.013; log2 fold change [10]: 0.022

ZHX1 (UniProt Q9UKY1) was tested. Which log2 fold change [1] did it give?
Its log2 fold change is 0.02.

What about the log2 fold change [2] of the same target?
The log2 fold change was -0.094.

What about the log2 fold change [3] of the same target?
The log2 fold change was 0.082.

What about the log2 fold change [4] of the same target?
Its log2 fold change is 0.051.

What about the log2 fold change [5] of the same target?
Its log2 fold change is -0.027.

And the log2 fold change [6]?
The log2 fold change was -0.027.

What about the log2 fold change [7] of the same target?
Its log2 fold change is -0.077.

What about the log2 fold change [8] of the same target?
Its log2 fold change is -0.119.

And the log2 fold change [9]?
The log2 fold change was 0.026.

What about the log2 fold change [10] of the same target?
Its log2 fold change is -0.055.

Which log2 fold change [1] does the source give for UPF3B (UniProt Q9BZI7) here?
Its log2 fold change is -0.026.

What about the log2 fold change [2] of the same target?
The log2 fold change was -0.109.

What about the log2 fold change [3] of the same target?
Its log2 fold change is 0.042.

What about the log2 fold change [4] of the same target?
Its log2 fold change is 0.02.

What about the log2 fold change [5] of the same target?
Its log2 fold change is -0.005.

What about the log2 fold change [6] of the same target?
The log2 fold change was 0.017.

And the log2 fold change [7]?
The log2 fold change was -0.014.

What about the log2 fold change [8] of the same target?
The log2 fold change was -0.018.

What about the log2 fold change [9] of the same target?
The log2 fold change was -0.008.

And the log2 fold change [10]?
The log2 fold change was 0.008.

Which results are given for VRK2 (UniProt Q86Y07)?
log2 fold change [1]: 0.04; log2 fold change [2]: 0.039; log2 fold change [3]: 0.113; log2 fold change [4]: -0.058; log2 fold change [5]: -0.056; log2 fold change [6]: 0; log2 fold change [7]: 0.064; log2 fold change [8]: 0.064; log2 fold change [9]: 0.196; log2 fold change [10]: 0.049

Which log2 fold change [1] does the source give for ZNF609 (UniProt O15014) here?
The log2 fold change was -0.035.

What about the log2 fold change [2] of the same target?
Its log2 fold change is -0.013.

And the log2 fold change [3]?
Its log2 fold change is 0.028.

What about the log2 fold change [4] of the same target?
The log2 fold change was -0.029.

What about the log2 fold change [5] of the same target?
The log2 fold change was -0.053.

What about the log2 fold change [6] of the same target?
Its log2 fold change is -0.023.

What about the log2 fold change [7] of the same target?
Its log2 fold change is -0.109.

What about the log2 fold change [8] of the same target?
The log2 fold change was -0.008.

What about the log2 fold change [9] of the same target?
The log2 fold change was 0.026.

What about the log2 fold change [10] of the same target?
Its log2 fold change is -0.005.

VPS39 (UniProt Q96JC1) was tested. Which log2 fold change [1] did it give?
Its log2 fold change is 0.015.

What about the log2 fold change [2] of the same target?
Its log2 fold change is -0.022.

What about the log2 fold change [3] of the same target?
Its log2 fold change is -0.005.

What about the log2 fold change [4] of the same target?
Its log2 fold change is -0.003.

What about the log2 fold change [5] of the same target?
Its log2 fold change is -0.002.

What about the log2 fold change [6] of the same target?
Its log2 fold change is 0.015.

And the log2 fold change [7]?
Its log2 fold change is -0.007.

What about the log2 fold change [8] of the same target?
The log2 fold change was -0.034.

What about the log2 fold change [9] of the same target?
Its log2 fold change is 0.031.

What about the log2 fold change [10] of the same target?
The log2 fold change was 0.019.

How did the log2 fold change [1] turn out when WRNIP1 (UniProt Q96S55) was run?
The log2 fold change was 0.019.

What about the log2 fold change [2] of the same target?
The log2 fold change was -0.128.

What about the log2 fold change [3] of the same target?
The log2 fold change was -0.014.

What about the log2 fold change [4] of the same target?
The log2 fold change was -0.024.

And the log2 fold change [5]?
The log2 fold change was -0.005.

And the log2 fold change [6]?
Its log2 fold change is 0.003.

And the log2 fold change [7]?
Its log2 fold change is -0.064.

And the log2 fold change [8]?
Its log2 fold change is 0.028.

What about the log2 fold change [9] of the same target?
The log2 fold change was 0.023.

And the log2 fold change [10]?
Its log2 fold change is -0.05.

How did the log2 fold change [1] turn out when ZC3HC1 (UniProt Q86WB0) was run?
The log2 fold change was 0.011.

And the log2 fold change [2]?
Its log2 fold change is -0.123.

What about the log2 fold change [3] of the same target?
Its log2 fold change is -0.006.

And the log2 fold change [4]?
Its log2 fold change is 0.005.

And the log2 fold change [5]?
Its log2 fold change is -0.009.

What about the log2 fold change [6] of the same target?
The log2 fold change was 0.007.

What about the log2 fold change [7] of the same target?
Its log2 fold change is 0.009.

And the log2 fold change [8]?
The log2 fold change was 0.011.

And the log2 fold change [9]?
Its log2 fold change is 0.018.

What about the log2 fold change [10] of the same target?
The log2 fold change was -0.003.

VPS16 (UniProt Q9H269) was tested. Which log2 fold change [1] did it give?
Its log2 fold change is 0.059.

What about the log2 fold change [2] of the same target?
The log2 fold change was 0.026.

What about the log2 fold change [3] of the same target?
Its log2 fold change is 0.048.

And the log2 fold change [4]?
Its log2 fold change is 0.024.

What about the log2 fold change [5] of the same target?
Its log2 fold change is -0.03.

What about the log2 fold change [6] of the same target?
Its log2 fold change is 0.048.

What about the log2 fold change [7] of the same target?
The log2 fold change was -0.075.

And the log2 fold change [8]?
Its log2 fold change is 0.03.

And the log2 fold change [9]?
The log2 fold change was 0.023.

What about the log2 fold change [10] of the same target?
Its log2 fold change is 0.025.

With UQCRC2 (UniProt P22695) as the target, how does the log2 fold change [1] read?
Its log2 fold change is 0.

And the log2 fold change [2]?
The log2 fold change was -0.029.

What about the log2 fold change [3] of the same target?
Its log2 fold change is 0.006.

What about the log2 fold change [4] of the same target?
The log2 fold change was -0.005.

And the log2 fold change [5]?
The log2 fold change was -0.019.

And the log2 fold change [6]?
Its log2 fold change is 0.01.

What about the log2 fold change [7] of the same target?
Its log2 fold change is 0.013.

What about the log2 fold change [8] of the same target?
The log2 fold change was -0.001.

And the log2 fold change [9]?
The log2 fold change was 0.019.

What about the log2 fold change [10] of the same target?
Its log2 fold change is 0.014.

Which log2 fold change [1] does the source give for VPS33A (UniProt Q96AX1) here?
The log2 fold change was 0.024.

And the log2 fold change [2]?
Its log2 fold change is 0.005.

What about the log2 fold change [3] of the same target?
The log2 fold change was 0.024.

What about the log2 fold change [4] of the same target?
Its log2 fold change is 0.035.

And the log2 fold change [5]?
Its log2 fold change is 0.018.

And the log2 fold change [6]?
Its log2 fold change is -0.006.

And the log2 fold change [7]?
The log2 fold change was -0.023.

What about the log2 fold change [8] of the same target?
Its log2 fold change is -0.025.

And the log2 fold change [9]?
The log2 fold change was 0.036.

What about the log2 fold change [10] of the same target?
Its log2 fold change is 0.015.

For WAC (UniProt Q9BTA9), which log2 fold change [1] is on record?
Its log2 fold change is 0.027.

And the log2 fold change [2]?
Its log2 fold change is 0.004.

What about the log2 fold change [3] of the same target?
The log2 fold change was 0.027.

What about the log2 fold change [4] of the same target?
The log2 fold change was 0.092.

And the log2 fold change [5]?
Its log2 fold change is -0.064.

And the log2 fold change [6]?
Its log2 fold change is 0.008.

What about the log2 fold change [7] of the same target?
The log2 fold change was -0.076.

What about the log2 fold change [8] of the same target?
Its log2 fold change is 0.051.

What about the log2 fold change [9] of the same target?
Its log2 fold change is 0.015.

And the log2 fold change [10]?
The log2 fold change was -0.006.

Which results are given for USE1 (UniProt Q9NZ43)?
log2 fold change [1]: 0.019; log2 fold change [2]: 0.31 (active); log2 fold change [3]: -0.026; log2 fold change [4]: -0.062; log2 fold change [5]: 0; log2 fold change [6]: -0.038; log2 fold change [7]: -0.06; log2 fold change [8]: 0.019; log2 fold change [9]: 0.025; log2 fold change [10]: 0.056

What does the source list for VPS41 (UniProt P49754)?
log2 fold change [1]: 0.032; log2 fold change [2]: 0.073; log2 fold change [3]: -0.029; log2 fold change [4]: 0.062; log2 fold change [5]: -0.003; log2 fold change [6]: 0.036; log2 fold change [7]: -0.033; log2 fold change [8]: -0.025; log2 fold change [9]: 0.049; log2 fold change [10]: -0.008

Which log2 fold change [1] does the source give for UQCC2 (UniProt Q9BRT2) here?
Its log2 fold change is 0.037.

And the log2 fold change [2]?
Its log2 fold change is 0.044.

What about the log2 fold change [3] of the same target?
Its log2 fold change is -0.039.

What about the log2 fold change [4] of the same target?
Its log2 fold change is 0.06.

What about the log2 fold change [5] of the same target?
Its log2 fold change is 0.001.

And the log2 fold change [6]?
The log2 fold change was -0.007.

What about the log2 fold change [7] of the same target?
Its log2 fold change is 0.

What about the log2 fold change [8] of the same target?
Its log2 fold change is -0.05.

And the log2 fold change [9]?
Its log2 fold change is -0.023.

What about the log2 fold change [10] of the same target?
The log2 fold change was 0.016.
